Source: ChEMBL document CHEMBL4513216, “Probing the Open Global Health Chemical Diversity Library for Multistage-Active Starting Points for Next-Generation Antimalarials” (ACS Infect Dis, 2020)
Among all 68,000 compounds or so, about 2,700 (4%) showed an effect of 50% or more. What follows is part of a selection rich in strong results, with near analogues and random picks from the rest.

These compounds were tested on Plasmodium berghei (assay: Screen against P. berghei liver stage (PbLuc), transformed with Luciferase, at 2uM). Conditions: tested at 2 uM.
Format: functional, HepG2
With `Cc1noc(CC2CCN(C(=O)C(c3ccccc3C)N(C)C)CC2)n1` (stereo unspecified) the INHIBITION was 37%. `Cc1cnn(C2CN(CC(=O)NCCc3ccsc3)C2)c1` showed an INHIBITION of -21.39%. With `c1cncc(OCc2n[nH]c3c2CN(Cc2cccs2)C3)c1` the INHIBITION was 14.94%. `CC(=O)N1CCN(CC(C)(O)c2cccc(C(F)(F)F)c2)CC1` (stereo unspecified) was tested, and the INHIBITION was 1.63%. In the case of `O=C(NCCNc1ncccn1)C1CC(=O)N(CC2CC2)C1` (stereo unspecified), the INHIBITION is reported as 4.96%. `Cc1nc(C)c(CN2CCOC(CNc3cccnn3)C2)s1` (stereo unspecified) gave an INHIBITION of -15.28%. `COCC(=O)N1C[C@H]2CNC[C@@]2(C(=O)NCc2cc(C)n[nH]2)C1` gave an INHIBITION of 40.51%. Compound `FC1(F)CCN(Cc2ccccn2)CC12CCN(c1cccnc1)C2` (stereo unspecified) has an INHIBITION of 2.07%. `Cc1c(C(=O)NCCCS(C)(=O)=O)cccc1-c1ccccn1` showed an INHIBITION of 3.63%. `CCn1cc(NC(=O)NCC(C)O)cn1` (stereo unspecified) gave an INHIBITION of 62.13%. For `Cc1cc(C(C)NC(=O)c2cnc3onc(C)c3c2)c(C)o1` (stereo unspecified), the INHIBITION was 4.49%. `CC(C)COC1CCN(C(=O)c2ccc(C(F)(F)F)[nH]c2=O)CC1` showed an INHIBITION of -24.73%. With `CCc1c(C)nc2ccccc2c1N1CCC(C(=O)NC)CC1` the INHIBITION was 5.28%. Work on `Cc1nc(CN2CCCC(N(C)Cc3nnc(C4CC4)o3)C2)no1` (stereo unspecified) yielded an INHIBITION of -10.47%. `CC(=O)N1CCN(C(=O)c2ccc3ccn(C)c3c2)CC1` showed an INHIBITION of -58.53%. `Cc1ccc(CN(Cc2cc(C)no2)C2CC2)cc1` gave an INHIBITION of 2.01%. For `CC(C)C(=O)NCC(=O)N(C)C1CCCN(CCc2ccccc2)C1` (stereo unspecified), the INHIBITION was 15.44%. `CO[C@@H]1CC[C@H]2[C@H]1OCCN2C(=O)c1ccc(C)nc1` was tested, and the INHIBITION was 29.89%. For `Cc1cccc(O[C@H]2COCCN(Cc3sc(C)nc3C)C2)n1`, the INHIBITION was 17.64%. With `O=C(c1ccc[nH]1)N1CCc2ccc(S(=O)(=O)N3CCOCC3)cc2C1` the INHIBITION was -19.95%. For `COc1cccc2c1N(Cc1nc(C3CC3)no1)CCC2`, the INHIBITION was 64.22%. Compound `COc1ncccc1CNC(=O)NC(C)Cn1cccn1` (stereo unspecified) has an INHIBITION of 31.7%. `CC(C)c1nccn1C(C)C(=O)NC1CCN(S(C)(=O)=O)CC1` (stereo unspecified) gave an INHIBITION of 8.13%. `C=c1ncsc1=C1NN=C(C2CCCN2C(=O)CCn2ccc(C)n2)O1` (stereo unspecified) gave an INHIBITION of -16.2%. Work on `CC(C)N1[C@H](CN2CCCC2)C[C@@H]2CN(C(=O)c3ccoc3)CC[C@@H]21` yielded an INHIBITION of 50.32%. For `O=C([C@H]1COC[C@H]2CN(C3CCCC3)C[C@H]21)N1CCOCC1`, the INHIBITION was 12.4%. `CCNc1ncc(C(=O)NCCc2csc(-c3ncccn3)n2)cn1` showed an INHIBITION of 69.79%. `O=C(NC1CCS(=O)(=O)c2ccccc21)c1sccc1C1CC1` (stereo unspecified) was tested, and the INHIBITION was -10.14%. In the case of `Cc1cc2c(N3CCC(N(C)CCc4cnn(C)c4)CC3)ncnc2s1`, the INHIBITION is reported as -15.4%. In the case of `O=C(C1=CCCC1)N1C[C@@H]2COC[C@]2(COCC2CC2)C1`, the INHIBITION is reported as 24.23%. In the case of `CN1CCc2ccc(NCc3cccs3)cc2C1=O`, the INHIBITION is reported as 50.59%. Compound `CC(NCC1CCN(CCO)CC1)c1ccc(C(F)(F)F)cc1` (stereo unspecified) has an INHIBITION of 55.39%. With `O=C1NC[C@@]2(C(=O)O)CN(Cc3cccc(OC4CCCC4)c3)C[C@@H]12` the INHIBITION was 62%. Work on `Cc1ccc([C@@]2(O)CC[C@@H]3CN(S(=O)(=O)c4cn(C)nc4C)C[C@@H]32)cc1` yielded an INHIBITION of 55.74%. `Cc1cccc(N2CC[C@@H]3CN(Cc4csc(C)n4)CCO[C@@H]3C2)n1` showed an INHIBITION of 25.87%. `Cc1ccc(NC(=O)CNC(C)CN2CCOCC2)c(F)c1` (stereo unspecified) was tested, and the INHIBITION was 21.24%. With `COCCn1cnc2ccc(NC(=O)CCCn3cccn3)cc2c1=O` the INHIBITION was 52.05%. Compound `O=C(NCC1CCN(CCc2ccccc2)C1)NCC1(O)CCC1` (stereo unspecified) has an INHIBITION of -69.19%. `Cc1cc(C(C)(O)CNC(=O)OC(C)(C)C)c(C)o1` (stereo unspecified) gave an INHIBITION of 25.21%. In the case of `O=C(CCCN1CCCCC1)N1CCN(C(=O)c2ccc[nH]2)CC1`, the INHIBITION is reported as 2.7%. For `CS(=O)(=O)N[C@@H]1CCN(Cc2nccs2)[C@H]1Cc1ccncc1`, the INHIBITION was -11.68%. `O=C(CC1CC1)N[C@@H]1CN(Cc2ccco2)C[C@@H]2CCCO[C@@H]21` gave an INHIBITION of 52.55%. Compound `CC1CCCN(c2ccccc2OCC(=O)NC2CCOCC2)C1` (stereo unspecified) has an INHIBITION of 19.59%. With `Cc1cc(C)c(CNC(=O)NCc2ccncc2)c(=O)[nH]1` the INHIBITION was 26.76%. Work on `COc1ccc(CCC(=O)N(C(C)C)C2CCOCC2)cc1` yielded an INHIBITION of 20.76%. `O=c1[nH][nH]cc1-c1ccnc(NCCc2cccnc2)n1` showed an INHIBITION of 7.4%. With `O=S(=O)(N1CCCCC1)N1CCC(Oc2cnccn2)CC1` the INHIBITION was 41.98%. `COc1cc(C2c3c(n[nH]c3C)N=C3COC(=O)C32)cc2c1OCO2` (stereo unspecified) was tested, and the INHIBITION was -41.64%. For `Cn1ccc2c(C(=O)N3CCN(C(=O)C4CCCC4)CC3)cccc21`, the INHIBITION was 16.64%. `CN(C)CCN1C(=O)CC[C@@H]2[C@H]1CCN2C(=O)c1ccc(C#N)cc1` was tested, and the INHIBITION was 33.35%. `CN(C)c1nccc(N(C)Cc2ncnn2C)n1` was tested, and the INHIBITION was 65.42%. With `COc1ccc(CNC(=O)N(Cc2ccc(F)cc2F)C2CC2)cn1` the INHIBITION was -67.07%. In the case of `CCNC(=O)C1(Cc2cc(-c3ccc(C)cc3)no2)CCCN(C)C1` (stereo unspecified), the INHIBITION is reported as -40.35%. With `O=C(CCc1ccc(Cl)cc1)N[C@@H]1CC[C@@H](O)[C@@H]1O` the INHIBITION was -11.3%. `Cn1cc(C(=O)O)c(-c2ccc(F)cc2F)n1` gave an INHIBITION of 31.51%. Work on `O=C(Cc1csc(-c2ccco2)n1)N1CCN(c2nccs2)CC1` yielded an INHIBITION of 4.89%. `COCC(NC(=O)c1cc(NC(C)=O)ccc1Cl)c1ccccn1` (stereo unspecified) showed an INHIBITION of 29.13%. In the case of `CC(CCNC(=O)NCCc1ccc(S(N)(=O)=O)cc1)c1ccccc1` (stereo unspecified), the INHIBITION is reported as 23.76%. Work on `COc1cccc(NC(=O)NCC(Cc2cnn(C)c2)C(N)=O)c1` (stereo unspecified) yielded an INHIBITION of 55.25%. `NC(=O)c1cc(-c2cccc(C(=O)O)c2)cs1` gave an INHIBITION of 67.28%. In the case of `CCOCc1ccccc1NC(=O)NCC(c1cnn(C)c1)N(C)C` (stereo unspecified), the INHIBITION is reported as 18.54%. In the case of `COc1cc(N2CC[C@@H](O)[C@@H]2Cc2ccccc2)ncn1`, the INHIBITION is reported as -30.57%. `Cc1ccc(CCNC(=O)NCc2cccc(OC(F)F)c2)cn1` showed an INHIBITION of -16.71%. Compound `CC(C)(C)NC(=O)c1ccn(COc2c(Cl)cccc2Cl)n1` has an INHIBITION of 31.42%. For `O=C([C@H]1C[C@H]2OCC[C@H]2N(C(=O)c2ccccn2)C1)N1CCCCO1`, the INHIBITION was 62.1%. Compound `CN(C)CC1CN(C(=O)CCc2ccccc2)Cc2nccn2C1` (stereo unspecified) has an INHIBITION of -43.66%.
